Ten compounds from the supplement of paper PMC8007513 can be followed below.

For the test, the system named is Trichoderma virens ATCC 9645. Put plainly: growth yield (OD600) with compound + IPBC relative to untreated control; higher = less growth inhibition. The conditions noted are these: compound concentration: 100 uM, IPBC concentration: 200 ng/ml. The procedure, abridged: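 Library compounds (100 μM final), with or without a co-applied biocide (200 ng ml^−1), were added to 100 μl aliquots of Trichoderma virens ATCC 9645 spores at 15,000 spores ml^−1 in potato dextrose broth. Cultures were grown at 30 °C in 96-well plates, and OD600 was measured at 40 h and 72 h. Each growth value is a mean of duplicate screens, expressed relative to the control with neither agent.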

Structures can show the parent of a compound that is named as a salt. ± gives the standard error. The campaign covered roughly 1,300 compounds. About 130 (10%) showed an effect of 50% or more. This excerpt belongs to a sample that is enriched for strong results.

Turning to `CC[C@H](C)C(=O)O[C@H]1C[C@@H](C)C=C2C=C[C@H](C)[C@H](CC[C@@H]3C[C@@H](O)CC(=O)O3)[C@H]21` [Lovastatin] + CCCCNC(=O)OCC#CI [3-iodo-2-propynyl butylcarbamate (IPBC)], the growth yield runs as follows: (40 h) 104 ± 4%; (72 h) 103 ± 1.6%.

For `CN1CCN(C(=O)OC2c3nccnc3C(=O)N2c2ccc(Cl)cn2)CC1` (stereo not given) [Zopiclone] + CCCCNC(=O)OCC#CI [3-iodo-2-propynyl butylcarbamate (IPBC)], the growth yield by setting is: (40 h) 91.8 ± 2.5%; (72 h) 93 ± 1.4%.

With `CC(=O)OC[C@H]1O[C@@H]([S-])[C@H](OC(C)=O)[C@@H](OC(C)=O)[C@@H]1OC(C)=O.CCP(CC)CC.[Au+]` [Auranofin] + CCCCNC(=O)OCC#CI [3-iodo-2-propynyl butylcarbamate (IPBC)], the growth yield by setting is: (40 h) 23.2 ± 1.3%; (72 h) 29.7 ± 2.4%.

With `CO[C@H]1/C=C/O[C@@]2(C)Oc3c(C)c(O)c4c(c3C2=O)C2=NC3(CCN(CC(C)C)CC3)NC2=C(NC(=O)/C(C)=C\C=C\[C@H](C)[C@H](O)[C@@H](C)[C@@H](O)[C@@H](C)[C@H](OC(C)=O)[C@@H]1C)C4=O` [Rifabutin] + CCCCNC(=O)OCC#CI [3-iodo-2-propynyl butylcarbamate (IPBC)], the growth yield reads like this: (40 h) 99.4%; (72 h) 97.1 ± 8.4%.

Consider `CC(=O)OCC1=C(C(=O)O)N2C(=O)[C@@H](NC(=O)Cc3cccs3)[C@H]2SC1` [Cephalothin sodium salt] + CCCCNC(=O)OCC#CI [3-iodo-2-propynyl butylcarbamate (IPBC)], for which the growth yield (40 h) was determined as 91.7 ± 8.4% and the growth yield (72 h) was 90.9 ± 7.9%.

Turning to `CCC(Cc1c(I)cc(I)c(N)c1I)C(=O)O` (stereo not given) [Iopanoic acid] + CCCCNC(=O)OCC#CI [3-iodo-2-propynyl butylcarbamate (IPBC)], the growth yield runs as follows: (40 h) 70.2 ± 2.5%; (72 h) 88.3 ± 4.4%.

`COc1c(N2C[C@@H]3CCCN[C@@H]3C2)c(F)cc2c(=O)c(C(=O)O)cn(C3CC3)c12` [Moxifloxacin] + CCCCNC(=O)OCC#CI [3-iodo-2-propynyl butylcarbamate (IPBC)]: the growth yield by setting is: (40 h) 109 ± 2.7%; (72 h) 105 ± 3.5%.

As for `O=C1c2ccccc2S(=O)(=O)N1CCCCN1CCN(c2ncccn2)CC1` [Ipsapirone] + CCCCNC(=O)OCC#CI [3-iodo-2-propynyl butylcarbamate (IPBC)], the growth yield runs as follows: (40 h) 87.4 ± 4.8%; (72 h) 90.7 ± 1.8%.

With `Cc1ccc(N(CC2=NCCN2)c2cccc(O)c2)cc1` [Phentolamine hydrochloride] + CCCCNC(=O)OCC#CI [3-iodo-2-propynyl butylcarbamate (IPBC)], the growth yield reads like this: (40 h) 86.25 ± 0.79%; (72 h) 97.64 ± 0.73%.

Turning to `CCCCCC[C@H]1C(=O)O[C@H](C)[C@H](NC(=O)c2cccc(NC=O)c2O)C(=O)O[C@@H](C)[C@@H]1OC(=O)CC(C)C` [Antimycin A] + CCCCNC(=O)OCC#CI [3-iodo-2-propynyl butylcarbamate (IPBC)], the growth yield is 17.6 ± 1.1% (40 h) and 42.9 ± 2.4% (72 h).
